Measured values as given in PubChem BioAssay (NCATS).
Inconclusive results are not listed. Activity calls are given as the source filed them. Calls follow the shape of the dose curve; as a rule, active = well fitted curve in the direction sought with a large enough effect; inconclusive = small, poorly fitted or top-dose-only effect, or another doubt; inactive = no such curve, though single readings can be large; an effect the other way counts as inactive or inconclusive.

How the values were obtained:
MCC-13 = test: qHTS assay to identify novel small-molecules to repurpose for Merkel cell carcinoma treatment (AID 1296009); conditions: MCC and control cell lines, CellTiter-Glo viability, 72 h; series mostly up to 46 µM; also: nearly all actives have a fitted effect of over 60% in size
Method in brief: (§1)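 Dose-response viability screen; 72 hr exposure at 37 degree celsius; CellTiter-Glo added, 10 min room temperature, luminescence read; RLUs scaled between no-cell and DMSO wells.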

MCC-26 = test: as above; conditions: MCC and control cell lines, CellTiter-Glo viability, 72 h; series mostly up to 46 µM
Method in brief: as §1

MKL-1 = test: as above; conditions: MCC and control cell lines, CellTiter-Glo viability, 72 h; series mostly up to 46 µM
Method in brief: as §1

MKL-2 = test: as above; conditions: MCC and control cell lines, CellTiter-Glo viability, 72 h; series mostly up to 46 µM
Method in brief: as §1

UISO = test: as above; conditions: MCC and control cell lines, CellTiter-Glo viability, 72 h; series mostly up to 46 µM
Method in brief: as §1

WaGa = test: as above; conditions: MCC and control cell lines, CellTiter-Glo viability, 72 h; series mostly up to 46 µM
Method in brief: as §1

C33A = test: Primary qHTS to identify gynecologic anti-cancer compounds using libraries of approved drugs and bioactive compounds (AID 1345084); conditions: Gynecologic cancer cell panel viability, ATPlite luminescence, 48 h; series mostly up to 57.5 µM; also: nearly all actives have a fitted effect of over 55% in size
Method in brief: (§2)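 Five-point cytotoxicity, 48 h drug exposure at 37 C, 5% CO2, on cells seeded 16 h beforehand. ATP content read by ATPlite luminescence.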

CAOV3 = test: as above; conditions: Gynecologic cancer cell panel viability, ATPlite luminescence, 48 h; series mostly up to 57.5 µM
Method in brief: as §2

CASKI = test: as above; conditions: Gynecologic cancer cell panel viability, ATPlite luminescence, 48 h; series mostly up to 57.5 µM
Method in brief: as §2

Es-2 = test: as above; conditions: Gynecologic cancer cell panel viability, ATPlite luminescence, 48 h; series mostly up to 57.5 µM
Method in brief: as §2

HeLa = test: as above; conditions: Gynecologic cancer cell panel viability, ATPlite luminescence, 48 h; series mostly up to 57.5 µM
Method in brief: as §2

Hek293T [1] = test: as above; conditions: Gynecologic cancer cell panel viability, ATPlite luminescence, 48 h, control line for the selectivity index; series mostly up to 57.5 µM
Method in brief: as §2

JEG-3 = test: as above; conditions: Gynecologic cancer cell panel viability, ATPlite luminescence, 48 h; series mostly up to 57.5 µM
Method in brief: as §2

OV90 = test: as above; conditions: Gynecologic cancer cell panel viability, ATPlite luminescence, 48 h; series mostly up to 57.5 µM
Method in brief: as §2

PA-1 = test: as above; conditions: Gynecologic cancer cell panel viability, ATPlite luminescence, 48 h; series mostly up to 57.5 µM
Method in brief: as §2

SKOV3 = test: as above; conditions: Gynecologic cancer cell panel viability, ATPlite luminescence, 48 h; series mostly up to 57.5 µM
Method in brief: as §2

Tov-21-G = test: as above; conditions: Gynecologic cancer cell panel viability, ATPlite luminescence, 48 h; series mostly up to 57.5 µM
Method in brief: as §2

NIH3T3 = test: qHTS assay to identify novel small-molecules to repurpose for Merkel cell carcinoma treatment (AID 1296009); conditions: MCC and control cell lines, CellTiter-Glo viability, 72 h; at 44.8 µM (top of the series); also: nearly all actives have a fitted effect of over 60% in size
Method in brief: as §1

HEK293T [2] = test: as above; conditions: MCC and control cell lines, CellTiter-Glo viability, 72 h; at 44.8 µM (top of the series) unless noted
Method in brief: as §1

Measured: Potency

CCOCCn1c(N2CCCN(C)CC2)nc2ccccc21
not listed: NIH3T3 | HEK293T [2]
inactive: all other assays above

CCN1CCCC(OC(=O)C(c2ccccc2)c2ccccc2)C1 (centres undefined)
not listed: NIH3T3 | HEK293T [2]
inactive: all other assays above

O=C1C(=O)c2ccccc2C(O)=C1C1CCC(c2ccc(Cl)cc2)CC1 (centres undefined)
not listed: NIH3T3 | HEK293T [2]
inactive: all other assays above

CCOC(=O)c1ccc(N)cc1
not listed: NIH3T3 | HEK293T [2]
inactive: all other assays above

CC(C)CCCC(C)N (centres undefined)
not listed: HEK293T [2]
inactive: all other assays above

CC(=O)O[C@H]1C[C@@H]2CC[C@@H]3[C@H](CC[C@@]4(C)[C@H]3C[C@H]([N+]3(C)CCCCC3)[C@@H]4OC(C)=O)[C@@]2(C)C[C@@H]1N1CCCCC1
not listed: NIH3T3 | HEK293T [2]
inactive: all other assays above

CCN(CC)CCNC(=O)COc1ccc(OC)cc1
not listed: NIH3T3 | HEK293T [2]
inactive: all other assays above

C=C[C@@]1(C)CC(=O)[C@]2(O)[C@@]3(C)[C@@H](O)CCC(C)(C)[C@@H]3[C@H](O)[C@H](OC(C)=O)[C@@]2(C)O1
not listed: NIH3T3 | HEK293T [2]
inactive: all other assays above

CN1CCC(OC(c2ccccc2)c2ccccc2)CC1
not listed: OV90 | HEK293T [2]
inactive: all other assays above

CN1CCN(c2cc3c(cc2F)c(=O)c(C(=O)O)cn3-c2ccc(F)cc2)CC1
not listed: NIH3T3 | HEK293T [2]
inactive: all other assays above

CC(C)Nc1cccnc1N1CCN(C(=O)c2cc3cc(NS(C)(=O)=O)ccc3[nH]2)CC1
not listed: NIH3T3 | HEK293T [2]
inactive: all other assays above

Cc1ncc(CO)c(C=O)c1O
not listed: NIH3T3 | HEK293T [2]
inactive: all other assays above

CC1(C)OC[C@@H]2O[C@@]3(C(=O)O)OC(C)(C)O[C@H]3[C@@H]2O1
not listed: CAOV3 | NIH3T3
inactive: all other assays above

OC[C@H]1O[C@@H]2O[C@H]3[C@H](O)[C@@H](O)[C@@H](O[C@H]4[C@H](O)[C@@H](O)[C@@H](O[C@H]5[C@H](O)[C@@H](O)[C@@H](O[C@H]6[C@H](O)[C@@H](O)[C@@H](O[C@H]7[C@H](O)[C@@H](O)[C@@H](O[C@H]8[C@H](O)[C@@H](O)[C@@H](O[C@H]1[C@H](O)[C@H]2O)O[C@@H]8CO)O[C@@H]7CO)O[C@@H]6CO)O[C@@H]5CO)O[C@@H]4CO)O[C@@H]3CO
not listed: MCC-26 | NIH3T3
inactive: all other assays above
